# D1 ag: Allosteric Agonists of the Human D1 Dopamine Receptor: qHTS; HEK293 T-REx D1 cells, calcium flux, agonist mode; activation, % at 2 µM; AID 504660, 2011; D(1A) dopamine receptor (Homo sapiens), P21728; 360,000 compounds, 1% hits; also: 0% is about no effect
#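 Inducible HEK293 T-REx D1 cells, force-coupled to calcium signalling, were plated at 4000 cells/well with tetracycline and held overnight at 30 C. After no-wash calcium dye loading, compound-evoked calcium rise over 180 s flagged agonists.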
# USP1 inh: Inhibitors of USP1/UAF1: Primary Screen. Potency, µM (highest dose often 57.1 µM), inactives show top-dose activity change, negative = inhibition, usual class: inhibitors. AID 743255, 2014. recombinant USP1/UAF1, Ub-Rhodamine cleavage fluorescence. 390,000 compounds, 0.23% hits. Ubiquitin carboxyl-terminal hydrolase 1 (Homo sapiens), O94782; active = well fitted inhibition curve with a large enough effect; inconclusive = small, poorly fitted or top-dose-only effect; inactive = no such curve, though single readings can be large or run the other way; also: potency is read from the fitted curve at half-maximal effect; % is scaled to controls: 0 for no effect and ±100 for the full control effect; nearly all actives have a fitted effect of over 60% in size
#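 1 nM enzyme complex + cpd, 15 min RT; start with Ub-Rho 150nM final; kinetic fluorescence ex 480/em 540, 6 reads q60 s. Buffer 50mM HEPES pH 7.8, 0.5mM EDTA, 0.1 mg/ml BSA, 1mM TCEP, 0.01% Tween-20.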
# D1 potentiator: Potentiators of Human D1 Dopamine Receptor: qHTS. 360,000 compounds, 0.036% hits. HEK293 TREx D1 cells, calcium flux, dopamine EC20 potentiation. potentiation, % at 10 µM. D(1A) dopamine receptor (Homo sapiens), P21728. AID 504651, 2011; in the data active = potentiation above about 30%; also: 0% is about no effect
# D1 antagonist: Antagonist of Human D 1 Dopamine Receptor: qHTS | HEK293 TREx D1 cells, calcium flux, dopamine EC80; stronger effect = lower value | 360,000 compounds, 3.2% hits | activity change, negative = inhibition, % at 10 µM | AID 504652, 2011 | D(1A) dopamine receptor (Homo sapiens), P21728; in the data active = activity change below about -30%; also: % is scaled to controls: 0 for no effect and ±100 for the full control effect
#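 Calcium flux readout: force-coupled, inducible Hek293 Trex D1 line, cells induced overnight at 30 C with tetracycline, dye-loaded 30–90 min at RT. Antagonism scored against EC80 dopamine challenge given 180 s after compound.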
# TRHR agonist: qHTS for Small Molecule Agonists and Allosteric Enhancers of Human TRH Receptor: Primary Screen for Agonists | Thyrotropin-releasing hormone receptor (Homo sapiens), P34981 | TRHR cells, calcium flux fluo-8, FDSS agonist mode | activation, % at 2 µM | 360,000 compounds, 0.18% hits | AID 493084, 2011; also: 0% is about no effect
# Target sequence (P34981 whole entry, looked up): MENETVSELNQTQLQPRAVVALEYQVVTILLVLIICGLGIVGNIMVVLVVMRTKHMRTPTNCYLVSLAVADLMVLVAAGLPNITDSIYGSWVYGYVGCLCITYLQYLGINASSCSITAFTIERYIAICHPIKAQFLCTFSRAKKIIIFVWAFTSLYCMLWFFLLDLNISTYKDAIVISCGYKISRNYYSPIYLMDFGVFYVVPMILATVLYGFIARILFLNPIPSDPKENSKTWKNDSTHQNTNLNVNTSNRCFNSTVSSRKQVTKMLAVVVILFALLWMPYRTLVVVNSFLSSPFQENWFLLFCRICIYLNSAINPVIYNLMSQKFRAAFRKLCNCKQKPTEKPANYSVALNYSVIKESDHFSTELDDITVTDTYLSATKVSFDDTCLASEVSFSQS
#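 TRHR-expressing cells, plated overnight in medium with 10% serum, were loaded with fluo-8 calcium dye at room temperature. After a 10 s baseline, library compound was pin-added and calcium release was recorded kinetically (ex 480/em 530) as agonist response.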
# TRHR PAM: qHTS for Small Molecule Agonists and Allosteric Enhancers of Human TRH Receptor: Primary Screen for Enhancers; Thyrotropin-releasing hormone receptor (Homo sapiens), P34981; TRHR cells, fluo-8 calcium fluorescence, EC20 TRH enhancement; enhancement, % at 2 µM; 360,000 compounds, 0.66% hits; in the data active = enhancement above about 30%; also: 0% is about no effect
#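 Enhancer read-out: after compound pinning and an initial kinetic agonist-mode read, an EC20 of TRH (10 nM final) was injected and fluo-8 calcium signal (Ex 480/Em 530) followed at 1 s/cycle for 100 cycles in TRHR-expressing cells.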
# An asterisk follows results filed as active; ? = inconclusive; · = not tested or not shown. Sampled rows, rich in hits. Any-hit rate of the full collection: about 4.4%. Rule as the data show it, unless noted: active = activation above about 30%; inactive = the rest.
SMILES,D1 ag,USP1 inh,D1 potentiator,D1 antagonist,TRHR agonist,TRHR PAM
CC(NC(=O)C12CC3CC(CC(C3)C1)C2)c1ccc(F)cc1 (centres undefined),-3,0%,9,-51*,-1,-1
COc1cc(NC(=O)NCCn2nnc3cc(S(=O)(=O)N(C)C)ccc32)cc(OC)c1OC,1,-22%,0,8,0,-1
Cc1ccc(CNS(=O)(=O)c2ccc(C(C)(C)C)cc2)n1C,3,-23%,-18,-31*,0,1
O=C1/C(=C/c2ccc(O)c(O)c2)SC(=S)N1Nc1ccccc1,48*,?,-4,9,22,-3
O=c1cc(CSc2n[nH]c(-c3ccccc3)n2)[nH]c2ccccc12,-1,-25%,-1,-20,0,8
Cc1nc2ccccn2c1C(=O)N/N=C/c1cc(C)n(-c2ccc(Br)cc2)c1C,2,-13%,-23,-47*,0,-4
Cc1ccc(-n2ncc3c(N4CCN(c5ccc(F)cc5)CC4)ncnc32)cc1,1,-15%,-1,1,0,-3
O=C(COC(=O)c1cc(S(=O)(=O)NCc2ccccc2)ccc1O)c1cc2ccccc2o1,2,-26%,-4,-62*,0,4
COc1cccc(Cn2c(=O)n(-c3ccc(Br)cc3F)c(=O)c3sc4ccccc4c32)c1,7,?,7,-6,1,11
NS(=O)(=O)c1ccc(NC(=O)CN2CCN(c3ccc(F)cc3)CC2)cc1,0,-8%,0,1,1,-4
CN(C)CCCNC(=O)c1cc(C(=O)Cc2ccccc2)c[nH]1,1,-2%,-5,13,1,34*
COc1ccc(-c2cc(C(F)(F)F)nc(SCC(=O)Nc3cc(C)on3)n2)cc1,0,-3%,0,1,0,-1
CC(NC(=O)CCCN1C(=O)c2ccccc2C1=O)c1ccc2c(c1)CCCC2 (centres undefined),3,-7%,9,-40*,0,2
CN(C)C(=O)/C(=C/c1ccc(-c2cccc([N+](=O)[O-])c2)o1)NC(=O)c1ccccc1,5,-21%,-2,-56*,-1,-3
O=S(=O)(NCCCN1CCN(c2ccccc2F)CC1)c1cccc2cccnc12,3,5%,-10,-73*,-2,11
Cc1cc2c(c(=O)n1Cc1ccccc1)C1O[C@](c3ccsc3)(Cc3ccccc31)O2,1,·,-2,-15,3,-2
COc1ccccc1N1CCN(C(=O)c2c(C)oc3ncn(C)c(=O)c23)CC1,1,-20%,-6,-35*,1,-23
COc1cc(NC(=O)Nc2cccc(-c3noc(C)n3)c2)cc(OC)c1OC,1,?,-2,14,-1,-1
CCCNC(=O)C(=O)NCC1CCCN1CC (centres undefined),2,-15%,3,10,0,27
Cc1ccc(CCNC(=O)C(CC(C)C)NS(=O)(=O)c2ccc3c(c2)oc(=O)n3C)cc1 (centres undefined),5,-16%,-1,8,0,2
Cn1cc(S(=O)(=O)N2CCCCCC2)cc1C(=O)NCc1ccccc1Cl,6,-17%,-2,-20,0,0
Cc1ccc(N(CC(=O)NCCSCc2ccco2)S(=O)(=O)c2ccc(F)cc2)cc1,6,-25%,-5,-10,-1,-7
CCOc1cccc(C2C(C(=O)c3ccco3)=C(O)C(=O)N2c2nnc(C)s2)c1 (centres undefined),25,-18%,-2,-2,18,-5
Cc1ccc(-n2nc(C)c3c(C)c(CCC(=O)NCc4ccccc4Cl)c(C)nc32)cc1,1,-11%,0,-9,0,3
COc1ccc(/C=C(/C#N)C(=O)Nc2ccc(C)cc2C)cc1C(=O)O,-1,-20%,3,-35*,0,-3
SMILES,D1 ag,USP1 inh,D1 potentiator,D1 antagonist,TRHR agonist,TRHR PAM
CCOc1cc(C(=O)N(Cc2nc(-c3ccc(C)cc3)no2)C(C)C)cc(OCC)c1OCC,19,-13%,1,-35*,1,-1
COc1ccc(S(=O)(=O)Nc2c(NC3CCCCC3)c3ccccc3oc2=O)cc1,0,-18%,-8,-31*,0,-1
Nn1c(Cc2cccc3ccccc23)nnc1SCCOc1ccc(F)cc1,5,-23%,-4,-98*,0,-2
CCOc1ccc(-c2nnc3ccc(SCC(=O)Nc4nc5ccccc5s4)nn23)cc1,0,-21%,-10,8,0,1
CC(=O)Nc1ccc(NC(=O)C2CCN(c3cnccn3)CC2)cc1,0,-24%,2,3,1,-2
O=C(COc1ccc(F)cc1)Nc1ccc(OCc2cc(=O)n3ccsc3n2)cc1,-1,-12%,-2,-2,-2,6
CN(C)c1ccc(/C=C2\C(=N)N3N=C(CC(=O)N4CCCCC4)SC3=NC2=O)cc1,37*,-20%,1,8,31*,1
Cc1nc2sc(C(N)=O)c(N)c2c2c1CCCC2,4,-9%,-3,-30*,-3,-2
O=C(NN=Cc1ccc(O)cc1)c1ccccc1NS(=O)(=O)c1cccs1,·,-23%,·,·,·,·
COc1cc(/C=N/NS(=O)(=O)c2ccc3ccccc3c2)ccc1OCc1ccc(C(=O)O)cc1,2,-29%,-16,-30*,0,8
CC(Oc1ccc(Cl)cc1Cl)c1ccnc(N)n1 (centres undefined),2,-3%,8,-2,-1,-6
Cc1ccc(SCc2ccc(C(=O)Nc3nccs3)o2)cc1,6,-23%,2,-10,0,-3
CCOC(=O)c1c(CSc2ccc(CC)cc2)oc2ccc(O)c(CN(C)C)c12,45*,-20%,-10,-15,3,-13
COC(=O)c1cn[nH]c1N,4,-18%,-10,-30*,1,6
O=C(NC1CC(=O)N(c2ccccc2)C1)c1cc2ccccc2o1 (centres undefined),2,14%,0,·,0,24
Cc1cccc(CSCc2ccc(C(=O)NCCc3ccccc3)o2)c1,11,-34%,-2,-79*,0,-7
